Structures are written as SMILES. In all, about 1,200 compounds went through this assay and about 170 (14%) were called active. No rule for the calls is given here. A selection follows. Results with a measured potency or affinity are listed apart.

This experiment in a line: twin-arginine translocation blockade, bacterial reporter – cherry-pick, set 2, plate reader, dose response (AID 504941). Particulars: E. coli Tat transport reporter; series mostly up to 38 µM.
Take `O=C(Nc1nc2c(s1)CCCC2)c1cccc(S(=O)(=O)N2CCCc3ccccc32)c1`: the molecule was called inactive.
As for `O=C(CCSc1ccccc1)NCC1CCCO1` (stereo not drawn), the call was inactive.
As for `CN(C(=O)c1cc2sccc2n1C)C1CCCCC1`, the outcome was inactive.
The entry for `O=C(C1CCCO1)N1CCN(c2c3c(nc4cc(-c5ccc(F)cc5)nn24)CCC3)CC1` (stereo not drawn) is “inactive”; for `CCOc1ccc(Br)cc1CNCCN1CCOCC1` it is “inactive”; for `O=C(c1ccc2nc[nH]c2c1)N1CCN(c2ncc(C(F)(F)F)cc2Cl)CC1` it is “inactive”.
Regarding `CN(C)S(=O)(=O)c1cccc(NC(=O)C2CCN(S(=O)(=O)c3cccs3)CC2)c1`, the outcome was inactive.
As to `Cn1c(SCC(=O)NCc2cccs2)nnc1-c1ccc(S(=O)(=O)N2CCCC2)cc1`, the outcome was inactive.
Consider `O=C(Cn1cc2c(n1)CCCCC2)N1CCc2ccccc2C1`, for which the result was inactive.
With `CC(/C=N/NC(=O)c1n[nH]c2c1CCC2)=C\c1ccccc1`, the call was inactive.
`CCC(CO)NC(=O)c1cccc(S(=O)(=O)N2c3ccccc3CC2C)c1` (stereo not drawn): the molecule was classed as inactive.
Take `CC(C)S(=O)(=O)C1=NSC2=NC(=O)/C(=C\c3ccc(-c4cccc(C(=O)O)c4)o3)C(=N)N21`: the molecule was classed as inactive.
For `O=C(Nc1cc(N2CCOCC2)ncn1)c1ccccc1`, the call was inactive.
Take `O=C(O)c1ccc(NC2=C(N3CCOCC3)C(=O)c3ccccc3C2=O)cc1`: the call was inactive.
With `O=C(COC(=O)Cn1cnc2ccccc2c1=O)NCC12CC3CC(CC(C3)C1)C2` the entry was “inactive”; with `CC(=O)NC1=NN(C(C)=O)C2(S1)C(=O)N(C(C)C)c1ccc(C)cc12` (stereo not drawn), “inactive”; with `Cc1cc(-c2c(C)[nH]n(-c3ccc(Cl)cc3)c2=O)n(-c2ccc(Cl)cc2)n1`, “inactive”.
With `COC(=O)COc1cc2ccccc2cc1C(=O)Nc1ccccc1` the entry was “inactive”; with `O=[N+]([O-])c1cccc(COc2cccc(CN3CCCCC3)c2)c1`, “inactive”.
The entry for `CS(=O)(=O)N1CCN(C(=O)c2cccnc2)CC1` is “inactive”.
`CC1(C)CC(=O)C=C(NCCN2CCN(C(=O)Nc3ccccc3)CC2)C1`: the molecule was called inactive.
The entry for `CC(C)(C)NC(=O)C[C@H]1C[C@H](C(=O)N2CCOCC2)[C@@]2(CCC3CCCC3)c3[nH]c4cc(-c5ccco5)ccc4c3CCN2C1=O` is “inactive”; for `O=C(NCc1cccc(Cl)c1)c1cnn2c1NC(c1ccco1)CC2C(F)(F)F` (stereo not drawn) it is “inactive”.
With `O=C(CSc1nc2ccccc2c(=O)[nH]1)N1CCN(c2ccccc2F)CC1` the entry was “inactive”; with `CC1Cc2cc(/C(O)=C3/C(=O)C(=O)N(Cc4ccco4)C3c3cccs3)ccc2O1` (stereo not drawn), “inactive”; with `O=C(CNc1ccc(Cl)cc1)c1ccc(Br)cc1`, “inactive”.
In the case of `CC(C)c1ccc(OCC(=O)NC2=NCCS2)cc1`, the molecule was called inactive.
As for `CCCCOC(=O)C1=C(C)NC(=O)NC1c1ccc2c(c1)OCO2` (stereo not drawn), the call was inactive.
As for `CCN1CCCC1CNC(=O)C(=O)NC(C)C` (stereo not drawn), the molecule was called inactive.
With `COc1cc(CNCc2ccccn2)ccc1OCc1c(Cl)cccc1Cl`, the result was inactive.
With `Cc1c(NC(=O)Nc2ccccc2)cccc1[N+](=O)[O-]`, the outcome was inactive.
As to `CC1CN(S(=O)(=O)c2ccc(C(=O)Nc3ccccc3F)cc2)CC(C)O1` (stereo not drawn), the call was inactive.
The entry for `Clc1ccc(C2[C@H]3CN(Cc4cccnc4)[C@H](c4ccccc4)C34CC2(c2ccccc2)C4)cn1` (stereo partly drawn) is “inactive”; for `Cc1ccc(NC(=O)CCCc2nc3ccccc3s2)c(O)c1` it is “inactive”; for `Cc1cnc(C(=O)OCC(=O)Nc2sc3c(c2C#N)CCC3)cn1` it is “inactive”.
With `N#Cc1cn(CC(=O)N2CCCc3ccccc32)c2ccccc12`, the result was inactive.
For the molecule `COc1cc(S(=O)(=O)Nc2cc(C)cc(C)c2)ccc1F`, the result was inactive.
Consider `COc1ccc(OC2OC3COC(c4ccco4)OC3C(O)C2NC(C)=O)cc1` (stereo not drawn), for which the molecule was called inactive.
As to `Cc1ccc(C(=O)CN2/C(=C(\O)c3ccccc3)C(=O)c3ccccc3S2(=O)=O)c(C)c1`, the result was inactive.
The entry for `CC(=O)c1c(C)[nH]c(C(=O)Nc2ccccc2N2CCOCC2)c1C` is “inactive”.
As to `Clc1ccccc1-c1nn2c(-c3ccncc3)nnc2s1`, the call was inactive.
For `COc1cccc(C(=O)NCCS(=O)(=O)NCc2ccccn2)c1`, the molecule was classed as inactive.
`O=C(O)CN1C(=O)CC(Cc2ccc(Cl)cc2)C1=O` (stereo not drawn): the molecule was called inactive.
With `Cc1c(N2C(=O)c3cccc4cccc(c34)C2=O)c(=O)n(-c2ccccc2)n1C` the entry was “inactive”; with `CCOC(=O)c1c2c3c(c(Cl)ccc3[nH]c1=O)C(=O)c1ccccc1-2`, “inactive”; with `CCOC(=O)c1ccccc1-n1nnnc1C`, “inactive”.
As for `CCCCN1CC(COCc2ccccc2)Oc2cccc(N3CCCC3)c2S1(=O)=O` (stereo not drawn), the molecule was classed as inactive.
Turning to `CC(=O)Nc1cccc(Oc2nc(C(F)(F)F)nc3ccccc23)c1`, the molecule was called inactive.
On to `COc1ccc(NS(=O)(=O)c2cc(NC(=O)CCc3ccc(OC)c(OC)c3)ccc2N2CCOCC2)cc1`, for which the result was inactive.
With `O=C(CNC1CCCCC1)Nc1cc(S(=O)(=O)N2CCOCC2)ccc1Cl`, the outcome was inactive.
On to `O=C(CNC1CCCCCC1)Nc1ccccc1N1CCCCC1`, for which the molecule was called inactive.
On to `COC(c1ccccc1)c1nnc(CCC(=O)N(C)C(C2CC2)C2CC2)o1` (stereo not drawn), for which the molecule was called inactive.
With `CCOC(=O)C1(Cc2cccc(F)c2)CCN(C2CCOCC2)CC1`, the molecule was called inactive.
Regarding `COc1ccc(/C=N/Nc2ccccn2)cc1O`, the molecule was classed as inactive.
On to `C(=N\n1cncn1)/c1ccc(N2CCOCC2)cc1`, for which the call was inactive.
Turning to `CC(NC(=O)c1ccc([N+](=O)[O-])cc1[N+](=O)[O-])c1ccc(-c2ccccc2)cc1` (stereo not drawn), the molecule was classed as inactive.
On to `CCOc1ccc(NC(=O)c2ccc(NC(=O)COC(=O)Cc3ccc(OC)cc3)cc2)cc1`, for which the molecule was called inactive.
The entry for `Cc1ccc(-n2nnnc2SCC(=O)Nc2ccc3c(c2)OCCO3)cc1C` is “inactive”.
As to `Cn1ncc(Cl)c1C(=O)NCc1ccc(Cl)cc1`, the molecule was called inactive.
Turning to `COC(=O)c1ccc(OC(=O)c2nn(C)cc2Cl)c(OC)c1`, the outcome was inactive.
With `O=C(Cc1ccccc1Cl)c1ccccc1` the entry was “inactive”.
Consider `CCN(Cc1ccccc1)S(=O)(=O)c1c[nH]c(C(=O)OC)c1`, for which the call was inactive.
Turning to `O=C(O)Cn1cc(C(=S)N2CCOCC2)c2ccccc21`, the outcome was inactive.
`CCCCc1ccc(N=N/C(C(=O)Nc2ccc(NC(C)=O)cc2OC)=C(/C)O)cc1`: the result was inactive.
As to `CC(=O)NC(Cc1ccc(F)c(F)c1)C(=O)NC1CCN(c2c(Cc3ccccc3)c(C)nc3ncnn23)CC1` (stereo not drawn), the result was inactive.
For `O=C1CC(c2cc(-c3ccccc3)no2)C1`, the outcome was inactive.
Take `CNC(=O)CNC(=O)Nc1ccc(C)cc1`: the call was inactive.
On to `CCN(C[C@H]1N[C@@](Cc2ccccc2)(C(=O)OC)[C@H]2C(=O)N(C)C(=O)[C@@H]12)C(C)=O`, for which the result was inactive.
